# Laboratory results reported in PubChem BioAssay (NCATS).
# Inconclusive results are not listed. The source made the active and inactive calls. Unless noted, calls come from the whole dose curve; as a rule, active = well fitted curve in the direction sought with a large enough effect; inconclusive = small, poorly fitted or top-dose-only effect, or another doubt; inactive = no such curve, though single readings can be large; an effect the other way counts as inactive or inconclusive.
# Experiments:
# [1] = P-glycoprotein substrates identified in KB-3-1 adenocarcinoma cell line, qHTS therapeutic library screen (AID 1346986); note: nearly all actives have a fitted effect of over 60% in size;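 note: potency is the fitted concentration of half-maximal effect; potency is for cytotoxicity meaning loss of cell viability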
# Outline: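 Viability read by CellTiter-Glo after 72 h compound exposure in dose-response of KB-3-1 and KB-8-5-11 (P-gp-high) cells. Hits needed AC50 < 10 uM, >50% maximum response and curve class -1.1 to -2.4. Cherry-picks retested ± tariquidar, including pcDNA/MDR-19 HEK-293 pair.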
# [2] = P-glycoprotein substrates identified in KB-8-5-11 adenocarcinoma cell line, qHTS therapeutic library screen (AID 1346987); note: % is set by controls: 0 for no effect and ±100 for the full control effect; nearly all actives have a fitted effect of over 65% in size
# Outline: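 Compounds are pinned in dose-response onto KB-8-5-11 cells (500 cells/well, colchicine-free medium) and left 72 h at 37 degree C. CellTiter-Glo luminescence then yields AC50 values.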
# [3] = target: Glutathione peroxidase 1 (Homo sapiens) (UniProt P07203); test: Primary qHTS Assay for Inhibitors of Recombinant Selenoprotein Glutathione Peroxidase 1 (GPX1) (AID 1845191); note: nearly all actives have a fitted effect of over 65% in size
# Glutathione peroxidase 1 (Homo sapiens), sequence (P07203 whole entry, looked up): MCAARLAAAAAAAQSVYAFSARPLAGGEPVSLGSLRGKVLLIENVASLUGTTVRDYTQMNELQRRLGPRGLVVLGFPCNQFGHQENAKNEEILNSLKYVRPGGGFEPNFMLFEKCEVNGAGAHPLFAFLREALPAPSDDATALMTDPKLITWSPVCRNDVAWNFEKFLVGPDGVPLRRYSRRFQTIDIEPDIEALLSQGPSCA
# Outline: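 NADPH consumption tracked by fluorescence at 340/450 nm between t=0 and t=15 min, room temperature. Final mix: 10 nM GPX1, 100 nM glutathione reductase, 1 mM GSH, 0.5 mM NADPH, 0.5 mM cumene hydroperoxide, 0.01% BSA; 30 min compound–enzyme preincubation.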
# [4] = Primary qHTS for inhibitors of nuclear receptor binding SET domain protein 2 (NSD2) in an isogenic RCH-ACV NSD2 p.E1099K mutant (9B) (AID 1645876); note: nearly all actives have a fitted effect of over 70% in size; note: potency is the fitted concentration of half-maximal effect
# [5] = Primary qHTS for inhibitors of nuclear receptor binding SET domain protein 2 (NSD2) in an RCH-ACV wild type WT cells (2C) (AID 1645877); note: nearly all actives have a fitted effect of over 70% in size; note: potency is the fitted concentration of half-maximal effect
# [6] = qHTS to identify inhibitors of the type 1 interferon - major histocompatibility complex class I in skeletal muscle: primary screen against the NCATS Mechanism Interrogation Plate v5.0 (MIPE) Libary (AID 1347411); note: nearly all actives have a fitted effect of over 65% in size; note: potency is the fitted concentration of half-maximal effect;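 for activity change, negative = inhibition: plate controls were vehicle for no effect and reference inhibitor for full effect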
# Outline: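 Luminescence from CRISPR HiBit-tagged endogenous HLA-B in human myoblasts reported MHC class I level after 24 h of IFN-beta (4 ng/ml) plus compound. Compounds ran as 11-point 1:3 series, top 46 uM final.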
# [7] = target: Phospholipid hydroperoxide glutathione peroxidase GPX4 (Homo sapiens) (UniProt P36969); test: Primary qHTS Assay for Inhibitors of Recombinant Selenoprotein Glutathione Peroxidase 4 (GPX4) (AID 1845192); conditions: outcome: dose series up to 50 µM unless noted; note: % is set by controls: 0 for no effect and ±100 for the full control effect; nearly all actives have a fitted effect of over 65% in size
# Phospholipid hydroperoxide glutathione peroxidase GPX4 (Homo sapiens), sequence (P36969 whole entry, looked up): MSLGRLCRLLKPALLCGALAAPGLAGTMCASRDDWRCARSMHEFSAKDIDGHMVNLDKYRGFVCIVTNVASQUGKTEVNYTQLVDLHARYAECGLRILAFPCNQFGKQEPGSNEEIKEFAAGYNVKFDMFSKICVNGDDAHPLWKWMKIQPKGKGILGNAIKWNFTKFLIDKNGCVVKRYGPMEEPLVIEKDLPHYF
# Outline: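 NADPH consumption followed by fluorescence at 340/450 nm, t=0 and after 15 min at room temperature. Reaction started with cumene hydroperoxide (0.5 mM final) after 30 min compound–GPX4 preincubation; final 200 nM GPX4, 100 nM GR, 1 mM GSH, 0.5 mM NADPH.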
# [8] = qHTS drug screen for cell cycle checkpoint inhibitors in PARPi-resistant BRCA-mutant ovarian cancer cell lines. (AID 1963452; calls by dose curve; note: potency is the fitted concentration of half-maximal effect); conditions: PEO1/OlaR viability, CellTiter-Glo luminescence, 96 h; for Z-AUC: stronger effect = lower value
# Outline: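 PEO1, PEO4 and PEO1/OlaR ovarian cancer cells, 600 per well, exposed 96 h at 37C to a dilution series. Viability read by CellTiter-Glo luminescence, normalized to DMSO and empty wells; activity summarized as Z-AUC.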
# [9] = tested on: Zika virus NS2B-NS3 protease; test: Primary screen GU AMC qHTS for Zika virus inhibitors (AID 1347154);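 note: 0% = no-inhibitor control and -100% = no-enzyme control; nearly all actives have a fitted effect of over 70% in size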
# Outline: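 Fluorogenic AMC-substrate cleavage by noncovalent NS2B-NS3 protease complex (25 nM, pH 8.0 Tris buffer with Tween 20) followed for 15 minutes at room temperature (~20% conversion). Percent inhibition from ex340/em450 signal change, fitted by 4-parameter Hill equation.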
# [10] = Primary qHTS for small molecule stabilizers of the endoplasmic reticulum resident proteome: Secreted ER Calcium Modulated Protein (SERCaMP) assay (AID 1508630); note: % is set by controls: 0 for no effect and ±100 for the full control effect
# Outline: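 The SH-SY5Y reporter protocol was run at 3 concentrations up to 38.3 uM (primary) or 11 concentrations (follow-up): 16 h compound, 100 nM thapsigargin for 4 h, then extracellular luciferase luminescence.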
# [11] = qHTS assay to identify inhibitors of the type 1 interferon - major histocompatibility complex class I in skeletal muscle: Counter screen cell viability and HiBit confirmation (AID 1347412); conditions: iHSKM muscle cells + IFN-b, HiBiT or CellTiter-Glo, 24 h; HiBiT; at 45.9 µM (top of the series); note: % is set by controls: 0 for no effect and ±100 for the full control effect; nearly all actives have a fitted effect of over 60% in size
# Outline: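 Duplicate plates, pinned identically: one read for HiBiT-tagged endogenous HLA-B luminescence, the other for ATP-content viability via CellTiter Glo. Cells were genome-engineered human myoblasts given 4 ng/ml IFN-b; compounds 12-pt, 1:3 from 46 uM final; 24 hr exposure.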
# [12] = measured here: PEO1 parental Z-AUC
smiles,measurement,setting,value
Cc1nc(CNc2ncnc3ccc(-c4ccc5c(c4)OCO5)cc23)cs1,Potency,[1],inactive
same,Potency,[2],inactive
same,Potency,[3],inactive
CC(=O)[C@H]1CCC2C3CCC4=CC(=O)CC[C@]4(C)C3[C@H](O)C[C@@]21C (stereo partly specified),Potency,[1],inactive
same,Potency,[4],inactive
same,Potency,[5],inactive
same,Potency,[3],inactive
N#Cc1cccc(CN2CCC(N(Cc3cccnc3)C(=O)Nc3ccccc3-c3ccccc3)CC2)c1,Potency,[1],inactive
same,Potency,[2],inactive
same,Potency,[3],inactive
O=C(NCCc1c[nH]c2ccc(O)cc12)c1ccc2ccccc2c1O,Potency,[1],8.2 µM (active)
same,Potency,[3],inactive
CC(C)(N)c1cc(C(=O)N[C@@H]2CCc3ccc(Oc4ccnc5c4CCC(=O)N5)cc3C2)cc(C(F)(F)F)c1,Potency,[1],18.4 µM (active)
same,Potency,[4],11.6 µM (active)
same,Potency,[5],14.6 µM (active)
same,Potency,[3],inactive
Cn1cc(-c2cc(Oc3cc(F)c(NC(=O)C4(C(=O)Nc5ccccc5)CC4)cc3F)ccn2)cn1,Potency,[1],18.4 µM (active)
same,Potency,[6],29.4 µM (active)
same,Potency,[4],9.34 µM (active)
same,Potency,[5],13.2 µM (active)
same,Potency,[3],inactive
same,Potency,[7],inactive
same,Z-AUC,[8],0.797 (inactive)
same,Z-AUC,[8]; [12],-0.238
same,Z-AUC,[8]; measured here: PEO4 Z-AUC,0.178
Nc1ccn([C@H]2O[C@@H](CO)[C@H](O)[C@H]2O)c(=O)n1,Potency,[1],3.66 µM (active)
same,Potency,[4],0.0206 µM (active)
same,Potency,[5],0.0164 µM (active)
COc1ccc2c(c1O)OC(C)(C)c1c-2ccc2c1C(=O)N(c1ccc(C(=O)c3ccccc3)cc1)C2=O,Potency,[1],inactive
same,Potency,[3],inactive
CCCC(NC(=O)/C(C#N)=C/c1cccc(Br)n1)c1ccccc1 (stereo unspecified),Potency,[1],16.4 µM (active)
same,Potency,[4],2.91 µM (active)
same,Potency,[5],3.26 µM (active)
COc1cc2ncnc(Nc3ccc(NC(=O)c4ccccc4)cc3)c2cc1OC,Potency,[1],20.6 µM (active)
same,Potency,[4],8.2 µM (active)
same,Potency,[5],5.8 µM (active)
same,Potency,[3],inactive
O=c1cc(N2CCNCC2)oc2c(-c3ccccc3)cccc12,Potency,[1],7.31 µM (active)
same,Potency,[9],inactive
same,Potency,[10],inactive
COCc1c(-c2ccc(NC(=O)Nc3cc(C(F)(F)F)ccc3F)c(F)c2)c2c(N)ncnn2c1CN1CCOCC1,Potency,[1],16.4 µM (active)
same,Potency,[6],3.3 µM (active)
same,Potency,[3],inactive
same,Potency,[8],3.47 µM (active)
same,Z-AUC,[8]; [12],-1.33
same,Z-AUC,[8]; measured here: PEO4 Z-AUC,-1.61
same,"activity change, negative = inhibition",[11],-92% (inactive)
CCOC(=O)N1CCN(C(=O)Cn2sc3nc(C)cc(C)c3c2=O)CC1,Potency,[1],inactive
same,Potency,[2],inactive
same,Potency,[3],inactive
Cc1cc(/C=c2/sc3nc4ccccc4n3c2=O)c(C)n1-c1ccccc1,Potency,[1],inactive
same,Potency,[6],inactive
same,Potency,[3],inactive
same,Z-AUC,[8],0.302 (inactive)
same,Z-AUC,[8]; [12],0.332
same,Z-AUC,[8]; measured here: PEO4 Z-AUC,0.429
Cc1cc(F)c(Nc2ncnc3cc(OCc4ccccc4)ccc23)cc1O,Potency,[1],inactive
same,Potency,[9],inactive
same,Potency,[4],3.66 µM (active)
same,Potency,[5],3.26 µM (active)
same,Potency,[3],inactive
